Measurements: PubChem BioAssay (NCATS)
Records with an inconclusive call do not appear. The source made the active and inactive calls. Calls follow the shape of the dose curve; as a rule, active = well fitted curve in the direction sought with a large enough effect; inconclusive = small, poorly fitted or top-dose-only effect, or another doubt; inactive = no such curve, though single readings can be large; an effect the other way counts as inactive or inconclusive. Where a SMILES comes first, the peptide text is derived from it. Bridges are numbered along the chain shown (N, C = ends). [ ]: non-standard residue; d: D form. NMeY = CN[CH](Cc1ccc(O)cc1)C(=O)O

Key:
[1] = test system: NIH3T3; test: qHTS assay to identify novel small-molecules to repurpose for Merkel cell carcinoma treatment (AID 1296009); details: MCC and control cell lines, CellTiter-Glo viability, 72 h; at 44.8 µM (top of the series) unless noted; also: nearly all actives have a fitted effect of over 60% in size
In short: (§1)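 Dose-response viability screen; 72 hr exposure at 37 degree celsius; CellTiter-Glo added, 10 min room temperature, luminescence read; RLUs scaled between no-cell and DMSO wells.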

[2] = test system: C33A; test: Primary qHTS to identify gynecologic anti-cancer compounds using libraries of approved drugs and bioactive compounds (AID 1345084); details: Gynecologic cancer cell panel viability, ATPlite luminescence, 48 h; series mostly up to 57.5 µM; also: nearly all actives have a fitted effect of over 55% in size
In short: (§2)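 Luminescence from the ATPlite ATP-monitoring reagent indicates viable cell number; lower signal means cytotoxicity. Cells received compound 16 h after seeding and were exposed for 48 h across five concentrations.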

[3] = test system: CAOV3; test: as above; details: Gynecologic cancer cell panel viability, ATPlite luminescence, 48 h; series mostly up to 57.5 µM
In short: as §2

[4] = test system: CASKI; test: as above; details: Gynecologic cancer cell panel viability, ATPlite luminescence, 48 h; series mostly up to 57.5 µM
In short: as §2

[5] = test system: Es-2; test: as above; details: Gynecologic cancer cell panel viability, ATPlite luminescence, 48 h; series mostly up to 57.5 µM
In short: as §2

[6] = test system: HeLa; test: as above; details: Gynecologic cancer cell panel viability, ATPlite luminescence, 48 h; series mostly up to 57.5 µM
In short: as §2

[7] = test system: Hek293T; test: as above; details: Gynecologic cancer cell panel viability, ATPlite luminescence, 48 h, control line for the selectivity index; series mostly up to 57.5 µM
In short: as §2

[8] = test system: JEG-3; test: as above; details: Gynecologic cancer cell panel viability, ATPlite luminescence, 48 h; series mostly up to 57.5 µM
In short: as §2

[9] = test system: OV90; test: as above; details: Gynecologic cancer cell panel viability, ATPlite luminescence, 48 h; series mostly up to 57.5 µM
In short: as §2

[10] = test system: PA-1; test: as above; details: Gynecologic cancer cell panel viability, ATPlite luminescence, 48 h; series mostly up to 57.5 µM
In short: as §2

[11] = test system: SKOV3; test: as above; details: Gynecologic cancer cell panel viability, ATPlite luminescence, 48 h; series mostly up to 57.5 µM
In short: as §2

[12] = test system: Tov-21-G; test: as above; details: Gynecologic cancer cell panel viability, ATPlite luminescence, 48 h; series mostly up to 57.5 µM
In short: as §2

[13] = test system: Tov112D; test: as above; details: Gynecologic cancer cell panel viability, ATPlite luminescence, 48 h; series mostly up to 57.5 µM
In short: as §2

[14] = test system: UISO; test: qHTS assay to identify novel small-molecules to repurpose for Merkel cell carcinoma treatment (AID 1296009); details: MCC and control cell lines, CellTiter-Glo viability, 72 h; series mostly up to 46 µM; also: nearly all actives have a fitted effect of over 60% in size
In short: as §1

[15] = test system: WaGa; test: as above; details: MCC and control cell lines, CellTiter-Glo viability, 72 h; series mostly up to 46 µM
In short: as §1
% is scaled to controls: 0 for no effect and ±100 for the full control effect.

C=C(C)C1CCC2(C(=O)O[C@@H]3O[C@H](CO[C@@H]4O[C@H](CO)[C@@H](O)[C@H](O)[C@H]4O)[C@@H](O)[C@H](O[C@@H]4O[C@@H](C)[C@H](O)[C@@H](O)[C@H]4O)[C@H]3O)CCC3(C(=O)O)C(CCC4C5(C)CCC(O)C(C)(C)C5CCC43C)C12 (stereo partly drawn)
inactive: outcome [1] inactive [at 9.27 µM] | activity change, negative = cytotoxicity [2] -9.37% [at 11.6 µM] | activity change, negative = cytotoxicity [3] -3.74% [at 11.6 µM] | activity change, negative = cytotoxicity [4] 13.9% [at 11.6 µM] | activity change, negative = cytotoxicity [5] 1.26% [at 11.6 µM] | activity change, negative = cytotoxicity [6] -0.105% [at 11.6 µM] | activity change, negative = cytotoxicity [7] -3.68% [at 11.6 µM] | activity change, negative = cytotoxicity [8] 18.7% [at 11.6 µM] | activity change, negative = cytotoxicity [9] 15.5% [at 11.6 µM] | activity change, negative = cytotoxicity [10] -1.76% [at 11.6 µM] | activity change, negative = cytotoxicity [11] -5.29% [at 11.6 µM] | activity change, negative = cytotoxicity [12] 9.18% [at 11.6 µM] | activity change, negative = cytotoxicity [13] 11.4% [at 11.6 µM]

COC(=O)CC(O)CC(O)/C=C/c1c(C)ccc2c1C(O)CC(C)C2 (stereo not drawn)
inactive: outcome [1] | Potency [2] | Potency [3] | Potency [4] | Potency [5] | Potency [6] | Potency [7] | Potency [8] | Potency [9] | Potency [10] | Potency [11] | Potency [12] | Potency [13]

CC1CC(O)C2(OC1=O)OC1C(O)C3C4CCC5CC(OC6OC(CO)C(O)C(O)C6OC6OC(C)C(O)C(O)C6O)CCC5(C)C4CCC3(C)C1C2C (stereo not drawn)
inactive: outcome [1] inactive [at 17.4 µM] | Potency [2] | Potency [3] | Potency [4] | Potency [5] | Potency [6] | Potency [7] | Potency [8] | Potency [9] | Potency [10] | Potency [11] | Potency [12] | Potency [13]

CCCCCCOc1cc2c(cc1N(C)c1ncc(C(=O)O)cn1)C(C)(C)CCC2(C)C
inactive: outcome [1] | Potency [2] | Potency [3] | Potency [4] | Potency [5] | Potency [6] | Potency [7] | Potency [8] | Potency [9] | Potency [10] | Potency [11] | Potency [12] | Potency [13]

CCC(C)C1NC(=O)C2CCCN2C(=O)C(NC(C)=O)C(C)OC(=O)C(Cc2ccc(OC)cc2)N(C)C(=O)C2CCCN2C(=O)C(C(C)C)NC1=O (stereo not drawn) (Ac-TPIVP[NMeY](Me); ester 1-C; configuration not given here)
inactive: outcome [1] inactive [at 17.4 µM] | Potency [2] | Potency [3] | Potency [4] | Potency [5] | Potency [6] | Potency [7] | Potency [8] | Potency [9] | Potency [10] | Potency [11] | Potency [12] | Potency [13]

COC(=O)C12CCC(C)C(C)C1C1=CCC3C4(C)CCC(OC(C)=O)C(C)(C)C4CCC3(C)C1(C)CC2 (stereo not drawn)
inactive: outcome [1] inactive [at 17.4 µM] | Potency [2] | Potency [3] | Potency [4] | Potency [5] | Potency [6] | Potency [7] | Potency [8] | Potency [9] | Potency [10] | Potency [11] | Potency [12] | Potency [13]

O=C(O)c1c(O)c(-c2ccccc2)nc2ccccc12
inactive: outcome [1] | Potency [14] | Potency [15] | Potency [2] | Potency [3] | Potency [4] | Potency [5] | Potency [6] | Potency [7] | Potency [8] | Potency [9] | Potency [10] | Potency [11] | Potency [12] | Potency [13]

C=CC(C)(C)c1[nH]c2cc3c(cc2c1CC1NC(=O)C2CCCN2C1=O)C=CC(C)(C)O3 (stereo not drawn)
inactive: outcome [1] inactive [at 17.4 µM] | Potency [2] | Potency [3] | Potency [4] | Potency [5] | Potency [6] | Potency [7] | Potency [8] | Potency [9] | Potency [10] | Potency [11] | Potency [12] | Potency [13]

COc1cc(O)c2c(c1)C1=C[C@H](O)[C@@H](O)C[C@]1(C)OC2=O
inactive: outcome [1] | Potency [2] | Potency [3] | Potency [4] | Potency [5] | Potency [6] | Potency [7] | Potency [8] | Potency [9] | Potency [10] | Potency [11] | Potency [12] | Potency [13]

O=C(/C=C/c1ccccc1)OC[C@]12O[C@H]1[C@@H](O)[C@@H]1C=CO[C@@H](O[C@@H]3O[C@H](CO)[C@@H](O)[C@H](O)[C@H]3O)[C@@H]12
inactive: outcome [1] inactive [at 17.4 µM] | Potency [2] | Potency [3] | Potency [4] | Potency [5] | Potency [6] | Potency [7] | Potency [8] | Potency [9] | Potency [10] | Potency [11] | Potency [12] | Potency [13]

CC1(C)CC[C@]2(C(=O)O[C@@H]3O[C@H](CO)[C@@H](O)[C@H](O)[C@H]3O)CC[C@]3(C)C(=CCC4[C@@]5(C)CC[C@H](O[C@@H]6O[C@H](C(=O)O)[C@@H](O)[C@H](O[C@@H]7O[C@H](CO)[C@H](O)[C@H](O)[C@H]7O)[C@H]6O)C(C)(C)C5CC[C@]43C)C2C1 (stereo partly drawn)
inactive: outcome [1] inactive [at 9.27 µM] | activity change, negative = cytotoxicity [2] -1.04% [at 11.6 µM] | activity change, negative = cytotoxicity [3] 0.89% [at 11.6 µM] | activity change, negative = cytotoxicity [4] -0.547% [at 11.6 µM] | activity change, negative = cytotoxicity [5] -0.756% [at 11.6 µM] | activity change, negative = cytotoxicity [6] -6.39% [at 11.6 µM] | activity change, negative = cytotoxicity [7] 7.67% [at 11.6 µM] | activity change, negative = cytotoxicity [8] 4.29% [at 11.6 µM] | activity change, negative = cytotoxicity [9] 1.32% [at 11.6 µM] | activity change, negative = cytotoxicity [10] -14.7% [at 11.6 µM] | activity change, negative = cytotoxicity [11] 12.6% [at 11.6 µM] | activity change, negative = cytotoxicity [12] -0.142% [at 11.6 µM] | activity change, negative = cytotoxicity [13] -2.13% [at 11.6 µM]

CC1(C)CC[C@]2(C(=O)O)CC[C@]3(C)C(=CCC4[C@@]5(C)CC[C@H](O[C@@H]6O[C@H](CO)[C@@H](O)[C@H](O)[C@H]6O[C@@H]6O[C@H](CO)[C@@H](O)[C@H](O)[C@H]6O)[C@@](C)(CO)C5CC[C@]43C)[C@@H]2C1 (stereo partly drawn)
inactive: outcome [1] inactive [at 17.4 µM] | Potency [2] | Potency [3] | Potency [4] | Potency [5] | Potency [6] | Potency [7] | Potency [8] | Potency [9] | Potency [10] | Potency [11] | Potency [12] | Potency [13]
